Experimental data: PubChem BioAssay AID1159580 (chemical genetic matrix, 2015)
Several values for one entry are separate records, joined by “and”; a condition that tells them apart may be missing. Identical values can stand only once. About 2,000 (36%) of roughly 5,500 compounds were called active. Not shown: some 18% with an inconclusive outcome. No stated cut-off is given here; in the data, active means normalized growth mostly below about 0.91 (no sharp cut-off); inconclusive means no clear call, values can overlap the other calls; inactive means mostly above about 0.92. Some of the results follow.

Assay: chemical genetic growth profiling, strain panel (AID 1159580);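 further: tested at 20 µM; growth read once vehicle control cultures reached saturation at 30 °C; 1 = growth at the plate median or of vehicle wells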
Details: growth OD

Measured: normalized growth

CC(C)OC(=O)C(C)(C)Oc1ccc(C(=O)c2ccc(Cl)cc2)cc1
inactive: S. cerevisiae deletion strains, locus YJR075W, strain HOC1, stronger effect = lower value 0.957 and 0.996 | S. cerevisiae deletion strains, locus YKL009W, strain mrt4, stronger effect = lower value 0.906 | S. cerevisiae deletion strains, locus YKL068W, stronger effect = lower value 0.987 | S. cerevisiae deletion strains, locus YKL085W, strain MDH1 (second series), stronger effect = lower value 0.947 | S. cerevisiae deletion strains, locus YKL085W, strain MDH1, stronger effect = lower value 0.947 | S. cerevisiae deletion strains, locus YKL160W, strain elf1, stronger effect = lower value 0.987 | S. cerevisiae deletion strains, locus YKL190W, strain CNB1, stronger effect = lower value 0.974 | S. cerevisiae deletion strains, locus YKR001C, strain vps1, stronger effect = lower value 0.971 | S. cerevisiae deletion strains, locus YKR026C, strain gcn3, stronger effect = lower value 0.959 | S. cerevisiae deletion strains, locus YKR091W, strain srl3, stronger effect = lower value 0.977 | S. cerevisiae deletion strains, locus YLL001W, strain dnm1, stronger effect = lower value 0.96 | S. cerevisiae deletion strains, locus YLL026W, stronger effect = lower value 0.969 | S. cerevisiae deletion strains, locus YLL041C, strain sdh2, stronger effect = lower value 0.975 | S. cerevisiae deletion strains, locus YLR027C, strain aat2, stronger effect = lower value 0.967 | S. cerevisiae deletion strains, locus YLR039C, strain RIC1, stronger effect = lower value 0.935 | S. cerevisiae deletion strains, locus YLR058C, strain SHM2, stronger effect = lower value 1 | S. cerevisiae deletion strains, locus YLR102C, strain apc9, stronger effect = lower value 0.988 | S. cerevisiae deletion strains, locus YLR113W, strain HOG1, stronger effect = lower value 0.942 | S. cerevisiae deletion strains, locus YLR221C, strain rsa3, stronger effect = lower value 0.976 | S. cerevisiae deletion strains, locus YLR258W, strain gsy2, stronger effect = lower value 0.957 | S. cerevisiae deletion strains, locus YLR262C, strain YPT6 (second series), stronger effect = lower value 0.962 | S. cerevisiae deletion strains, locus YLR262C, strain YPT6, stronger effect = lower value 0.984 | S. cerevisiae deletion strains, locus YLR268W, strain sec22, stronger effect = lower value 0.971 | S. cerevisiae deletion strains, locus YLR320W, strain mms22, stronger effect = lower value 0.96 | S. cerevisiae deletion strains, locus YLR330W, strain CHS5, stronger effect = lower value 1.01 | S. cerevisiae deletion strains, locus YLR342W, strain FKS1 (second series), stronger effect = lower value 1.12 | S. cerevisiae deletion strains, locus YLR342W, strain FKS1, stronger effect = lower value 0.955 | S. cerevisiae deletion strains, locus YLR357W, strain rsc2, stronger effect = lower value 0.957 | S. cerevisiae deletion strains, locus YLR370C, strain arc18, stronger effect = lower value 0.967 | S. cerevisiae deletion strains, locus YLR371W, strain rom2, stronger effect = lower value 0.986 | S. cerevisiae deletion strains, locus YLR384C, strain iki3, stronger effect = lower value 0.971 | S. cerevisiae deletion strains, locus YLR418C, strain cdc73, stronger effect = lower value 0.879 | S. cerevisiae deletion strains, locus YML016C, strain PPZ1, stronger effect = lower value 1.01 | S. cerevisiae deletion strains, locus YML032C, strain rad52, stronger effect = lower value 0.984 | S. cerevisiae deletion strains, locus YML120C, strain ndi1, stronger effect = lower value 0.964 | S. cerevisiae deletion strains, locus YML124C, strain tub3, stronger effect = lower value 0.982 | S. cerevisiae deletion strains, locus YMR058W, strain fet3, stronger effect = lower value 0.987 | S. cerevisiae deletion strains, locus YMR078C, strain ctf18, stronger effect = lower value 0.982 | S. cerevisiae deletion strains, locus YMR125W, strain sto1, stronger effect = lower value 0.942 | S. cerevisiae deletion strains, locus YMR129W, stronger effect = lower value 0.97 | S. cerevisiae deletion strains, locus YMR205C, strain PFK2, stronger effect = lower value 0.923 | S. cerevisiae deletion strains, locus YMR223W, strain ubp8, stronger effect = lower value 0.958 | S. cerevisiae deletion strains, locus YMR231W, strain pep5, stronger effect = lower value 0.969 | S. cerevisiae deletion strains, locus YMR263W, strain SAP30, stronger effect = lower value 1 | S. cerevisiae deletion strains, locus YMR307W, strain GAS1, stronger effect = lower value 0.807 and 0.993 | S. cerevisiae deletion strains, locus YNL067W, strain RPL9B, stronger effect = lower value 0.973 | S. cerevisiae deletion strains, locus YNL071W, strain lat1, stronger effect = lower value 0.941 | S. cerevisiae deletion strains, locus YNL128W, strain TEP1, stronger effect = lower value 1.01 | S. cerevisiae deletion strains, locus YNL153C, strain GIM3, stronger effect = lower value 1.01 and 1.02 | S. cerevisiae deletion strains, locus YNL175C, strain NOP13, stronger effect = lower value 1.02 | S. cerevisiae deletion strains, locus YNL183C, strain NPR1, stronger effect = lower value 0.893 | S. cerevisiae deletion strains, locus YNL197C, strain WHI3, stronger effect = lower value 1.03 | S. cerevisiae deletion strains, locus YNL209W, strain ssb2, stronger effect = lower value 0.983 | S. cerevisiae deletion strains, locus YNL224C, strain SQS1, stronger effect = lower value 0.991 | S. cerevisiae deletion strains, locus YNL233W, strain BNI4, stronger effect = lower value 0.978 | S. cerevisiae deletion strains, locus YNL248C, strain rpa49, stronger effect = lower value 0.997 | S. cerevisiae deletion strains, locus YNL250W, strain rad50, stronger effect = lower value 0.989 | S. cerevisiae deletion strains, locus YNL271C, strain bni1, stronger effect = lower value 0.985 | S. cerevisiae deletion strains, locus YNL298W, strain CLA4, stronger effect = lower value 0.992 | S. cerevisiae deletion strains, locus YNL307C, strain MCK1, stronger effect = lower value 0.973 | S. cerevisiae deletion strains, locus YNL322C, strain KRE1 (second series), stronger effect = lower value 0.983 | S. cerevisiae deletion strains, locus YNL322C, strain KRE1, stronger effect = lower value 1.01 and 0.984 | S. cerevisiae deletion strains, locus YNR049C, strain mso1, stronger effect = lower value 0.98 | S. cerevisiae deletion strains, locus YNR052C, strain pop2, stronger effect = lower value 0.991 | S. cerevisiae deletion strains, locus YOL006C, strain TOP1, stronger effect = lower value 0.61 | S. cerevisiae deletion strains, locus YOL012C, strain htz1 0.615 | S. cerevisiae deletion strains, locus YOL147C, strain pex11, stronger effect = lower value 0.984 | S. cerevisiae deletion strains, locus YOR001W, strain rrp6, stronger effect = lower value 0.99 | S. cerevisiae deletion strains, locus YOR061W, strain CKA2, stronger effect = lower value 0.986 | S. cerevisiae deletion strains, locus YOR069W, strain VPS5, stronger effect = lower value 1.01 | S. cerevisiae deletion strains, locus YOR070C, strain gyp1, stronger effect = lower value 0.971 | S. cerevisiae deletion strains, locus YOR080W, strain dia2, stronger effect = lower value 0.972 | S. cerevisiae deletion strains, locus YOR083W, strain WHI5 (second series), stronger effect = lower value 1.12 | S. cerevisiae deletion strains, locus YOR083W, strain WHI5, stronger effect = lower value 0.996 | S. cerevisiae deletion strains, locus YOR106W, strain vam3, stronger effect = lower value 0.927 | S. cerevisiae deletion strains, locus YOR136W, strain idh2, stronger effect = lower value 0.989 | S. cerevisiae deletion strains, locus YOR144C, strain elg1, stronger effect = lower value 0.992 | S. cerevisiae deletion strains, locus YOR184W, strain ser1, stronger effect = lower value 0.909 | S. cerevisiae deletion strains, locus YOR231W, strain MKK1, stronger effect = lower value 0.949 | S. cerevisiae deletion strains, locus YOR265W, strain rbl2, stronger effect = lower value 0.97 | S. cerevisiae deletion strains, locus YOR270C, strain vph1, stronger effect = lower value 0.799 | S. cerevisiae deletion strains, locus YOR290C, strain snf2, stronger effect = lower value 0.97 | S. cerevisiae deletion strains, locus YOR316C, strain cot1, stronger effect = lower value 0.988 | S. cerevisiae deletion strains, locus YPL051W, strain arl3, stronger effect = lower value 1 | S. cerevisiae deletion strains, locus YPL055C, strain LGE1, stronger effect = lower value 0.971 | S. cerevisiae deletion strains, locus YPL078C, strain atp4, stronger effect = lower value 0.985 | S. cerevisiae deletion strains, locus YPL106C, strain sse1, stronger effect = lower value 1.02 | S. cerevisiae deletion strains, locus YPL240C, strain hsp82, stronger effect = lower value 0.994 | S. cerevisiae deletion strains, locus YPL241C, strain CIN2, stronger effect = lower value 0.99 and 0.991 | S. cerevisiae deletion strains, locus YPL256C, strain CLN2, stronger effect = lower value 0.953 | S. cerevisiae deletion strains, locus YPR119W, strain clb2, stronger effect = lower value 0.983 | S. cerevisiae deletion strains, locus YPR141C, strain kar3, stronger effect = lower value 0.985 | S. cerevisiae deletion strains, locus YPR163C, strain tif3, stronger effect = lower value 0.981 | S. cerevisiae deletion strains, locus YPR167C, strain met16, stronger effect = lower value 0.984 | S. cerevisiae deletion strains, strain wtn01, stronger effect = lower value 0.987 | S. cerevisiae strains, strain wild type, stronger effect = lower value 0.993
